Assay results from the supplement of paper PMC3334620.
Over roughly 33,000 sequences, “E-score (-0.5 to 0.5)” has its median near -0.021; the highest 2% begin near 0.32. Only a selection was taken, and the highest values are over-represented in it overall.

What follows are sequences tested against T1, Zap1 (UniProt P47043) (assay: PBM E-score (8-mer binding enrichment) (E-score (-0.5 to 0.5)); higher = stronger / more preferred TF binding). Conditions: protein concentration: 200 nM; construct: GST-full length.
T1 sequence: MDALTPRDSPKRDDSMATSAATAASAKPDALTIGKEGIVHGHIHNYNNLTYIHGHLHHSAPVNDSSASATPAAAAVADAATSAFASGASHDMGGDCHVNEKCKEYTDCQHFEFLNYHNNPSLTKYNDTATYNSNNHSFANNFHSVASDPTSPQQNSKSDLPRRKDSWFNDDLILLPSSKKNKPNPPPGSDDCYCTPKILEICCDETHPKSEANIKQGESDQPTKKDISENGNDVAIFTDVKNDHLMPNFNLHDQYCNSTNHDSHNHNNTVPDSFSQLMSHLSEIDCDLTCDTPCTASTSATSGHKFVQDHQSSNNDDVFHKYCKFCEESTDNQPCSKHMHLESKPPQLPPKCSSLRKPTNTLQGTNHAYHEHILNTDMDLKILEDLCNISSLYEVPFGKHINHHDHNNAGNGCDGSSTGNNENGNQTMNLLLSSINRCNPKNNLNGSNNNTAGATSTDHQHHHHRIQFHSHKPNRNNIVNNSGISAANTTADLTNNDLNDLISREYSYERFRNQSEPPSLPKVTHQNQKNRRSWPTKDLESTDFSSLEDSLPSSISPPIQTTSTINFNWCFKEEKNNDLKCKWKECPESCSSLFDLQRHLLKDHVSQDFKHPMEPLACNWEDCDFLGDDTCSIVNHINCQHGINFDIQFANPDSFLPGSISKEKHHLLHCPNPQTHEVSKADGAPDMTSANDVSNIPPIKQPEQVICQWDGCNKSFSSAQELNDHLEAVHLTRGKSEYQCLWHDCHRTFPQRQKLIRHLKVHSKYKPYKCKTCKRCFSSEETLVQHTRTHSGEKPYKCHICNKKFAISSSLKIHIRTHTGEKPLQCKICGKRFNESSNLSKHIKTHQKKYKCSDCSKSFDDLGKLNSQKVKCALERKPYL
Description: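 Universal 'all 10-mer' protein binding microarrays (Agilent AMADID 015681) probed with GST-tagged S. cerevisiae TFs (full-length or DBD) made by in vitro transcription/translation (PURExpress), about 100-200 nM. Bound TF was detected with fluorescent anti-GST. Each ungapped 8-mer (which stands for itself and its reverse complement) is scored by the PBM enrichment score (E-score), a modified Wilcoxon-Mann-Whitney statistic from -0.5 to +0.5, computed with the Universal PBM Analysis Suite. Scale: above 0.35 generally sequence-specific binding.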

Sequence | PBM E-score
AGCATCTA | -0.248
GCACCCTA | 0.297
TACACAGA | 0.0113
AACATGCG | -0.0232
ATACTCTC | -0.15
CAATAACA | 0.0373
GCTCTTGA | -0.213
CAGTAACA | -0.0862
CGGTTTCA | 0.03
AGTCCTCG | -0.272
GAGTGACC | 0.239
GAATAAGC | -0.182
AGTGATGA | -0.0675
CACTGCGC | -0.192
AGCGAATC | -0.083
CCCACTTA | -0.0455
ATGAGGTA | 0.324
ACATAACC | 0.454
ATACCCTA | 0.459
AGAGGCCC | -0.108
CGATGCCG | -0.11
GGTGGTAA | 0.274

Sequence | PBM E-score
AGCCGCTC | -0.0957
ACGTAAGC | -0.186
ACGGTAAG | 0.016
ATCTGAGG | 0.094
CTTTAACA | 0.123
ACCCAAGA | 0.152
AGGTACGA | -0.0106
AAACCTAG | 0.051
ACAGCAAC | -0.00827
ACCTCTAC | 0.259
CACTGTAA | 0.0817
AAAGGTCG | 0.323
ACCTCTCT | 0.0304
CACCACTA | 0.22
AACCTTAG | 0.324
AAGGGTCA | 0.439
AAAGGTGA | 0.25
GAGCGTGC | -0.173
AATACCCG | 0.177
GGCATGTA | -0.0887
AGAACCCA | 0.19
CCCCCATA | -0.0168

Sequence | PBM E-score
ATCCTTAG | -0.192
ACGAAATG | 0.0348
GTAAATCA | 0.207
TATCCGGA | 0.0937
TACTATAA | 0.249
AACTAACA | 0.153
GAGGTAAC | 0.365
ACCTATAC | 0.249
ACCGTAAT | 0.0558
ACAGGGTG | 0.199
ATCTAACC | 0.226
CTACCAAG | 0.0784
GCGTCGCC | -0.162
GAGTACCC | 0.342
ATAACCCA | 0.472
ATGACCTC | 0.442
AGGTAGTG | 0.268
ACCCTGAT | 0.344
GGTCATAC | 0.313
ACCCTCGC | 0.267
CGGGTCGC | 0.0356
AAGTTCAC | -0.108

Sequence | PBM E-score
ATGACCTG | 0.303
CCATCAAA | 0.0846
CCGCGCGG | 0.332
ATACCCAA | 0.247
ATGGTAGA | -0.00844
ACAAAAGC | -0.0458
GTGGTAAA | -0.0285
TGTAATAA | 0.133
ACCTCGTC | 0.0929
CGTACAGA | -0.231
AAAAAGGA | 0.15
ACTTTAGC | -0.16
CATAACAG | -0.0694
CAAGGTAC | 0.357
CCCAACCC | 0.163
AACCCCGG | 0.337
CGTTACCA | 0.31
ACCCACAA | 0.353
TATTAATA | 0.0379
CCCATAAC | 0.355
